Laboratory results taken from the supplement of paper PMC12636033.
± gives the standard deviation of the averaged measurements. The full ranking holds about 33,000 sequences; the median of “E-score (rank enrichment, -0.5 to 0.5)” is about -0.0068, and the highest 2% start at about 0.24. Shown is part of a subset that was picked to be rich in the highest values.

tested on: muMax20 (Max(13-93) K31hArg/K57hArg, M65Nle); test: PBM 8-mer E-score (E-score (rank enrichment, -0.5 to 0.5)); higher = stronger preferential binding
Method: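 Protein binding microarray (universal PBM chip covering all 10-mers in fixed probe flanks) with chemically synthesized human Max(13-93) bHLH-LZ analogs (not full-length Max) bearing noncanonical residues (hArg, Tha, Aib, Nle at 65) and aromatic Cys staples. Read-out per 8-mer (and its reverse complement): E-score (rank-based enrichment, -0.5 to 0.5) and Z-score of median probe intensity.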

| Sequence | PBM 8-mer E-score |
| --- | --- |
| TGCTTAAA | 0.024 ± 0.12 |
| GGAGGGCA | 0.044 ± 0.11 |
| CCACGTGG | 0.475 ± 0.032 |
| ATAACATG | 0.199 ± 0.064 |
| ACGTGACA | 0.312 ± 0.043 |
| GATAGTCA | 0.117 ± 0.051 |
| CTCGACGA | -0.142 ± 0.024 |
| CAATAATC | 0.0932 ± 0.028 |
| ATGTTACA | 0.239 ± 0.025 |
| AAAAGGGT | 0.017 ± 0.098 |
| ATAACTAC | 0.2058 ± 0.0013 |
| CGTGAATC | -0.00172 ± 0.048 |
| AAAGTCTG | 0.032 ± 0.042 |
| CGTCTGGA | -0.178 ± 0.11 |
| ACACGTCT | 0.0471 ± 0.065 |
| AAAAGATG | 0.263 ± 0.086 |
| TCGAGGAA | -0.0274 ± 0.069 |
| CTATATGC | 0.238 ± 0.043 |
| ATGCGCAC | -0.00186 ± 0.029 |
| CGCGCCAG | -0.222 ± 0.12 |
| CCGGACAC | -0.238 ± 0.079 |
| AATATAAA | 0.324 ± 0.012 |
| CGTAGTAA | 0.104 ± 0.053 |
| AAGCCTAG | 0.0589 ± 0.067 |
| CTGAGTTA | -0.0809 ± 0.031 |

| Sequence | PBM 8-mer E-score |
| --- | --- |
| GATAAGCC | -0.111 ± 0.075 |
| CCGTGTCA | -0.0799 ± 0.0084 |
| AATACAAG | 0.137 ± 0.0018 |
| TACTACAA | 0.286 ± 0.0027 |
| ATGCGCAT | 0.295 ± 0.03 |
| AAAATTTT | 0.305 ± 0.019 |
| GGATAGCC | -0.138 ± 0.11 |
| ACTGGACT | -0.0734 ± 0.014 |
| CGCCGTGA | -0.131 ± 0.031 |
| ATGTAAAA | 0.221 ± 0.049 |
| AGGAACTA | -0.0068 ± 0.0036 |
| AGCCTCAT | 0.0933 ± 0.064 |
| ACACATGA | 0.148 ± 0.068 |
| CATAGTCA | 0.05 ± 0.035 |
| GTATGTGA | 0.0146 ± 0.021 |
| GTATGGGA | -0.111 ± 0.019 |
| AATGCATC | 0.129 ± 0.082 |
| AATAAAGA | 0.18 ± 0.015 |
| ATCTAACA | 0.0591 ± 0.057 |
| GCCTTGTA | 0.029 ± 0.077 |
| GCATGTCC | 0.00639 ± 0.093 |
| CGGTTTTC | 0.00594 ± 0.054 |
| AATGATAA | 0.11 ± 0.021 |
| ATAGTAAT | 0.158 ± 0.027 |
| AATGGTAA | 0.27 ± 0.071 |

| Sequence | PBM 8-mer E-score |
| --- | --- |
| ACACATCT | 0.11 ± 0.072 |
| ATACAACC | -0.0691 ± 0.073 |
| ACGTGGAC | 0.27 ± 0.08 |
| AGGGAACC | -0.237 ± 0.012 |
| CATTACAA | 0.184 ± 0.097 |
| TAAATGTA | 0.285 ± 0.01 |
| CGGTACAC | -0.0567 ± 0.015 |
| CCCTTTCG | -0.143 ± 0.066 |
| GGTGGATA | -0.0515 ± 0.1 |
| CGCACTAG | -0.0251 ± 0.025 |
| ACCATATA | 0.278 ± 0.042 |
| CCAGTTTA | -0.0199 ± 0.068 |
| ACTTTCTC | 0.0328 ± 0.03 |
| ATGTTGCA | 0.122 ± 0.029 |
| CTTATTTC | 0.24 ± 0.14 |
| CGGGGGGA | -0.222 ± 0.029 |
| CAAGTGGG | 0.0751 ± 0.013 |
| CTCTTGAC | -0.0583 ± 0.0029 |
| ATTACAGG | 0.236 ± 0.066 |
| GATAATCA | 0.311 ± 0.07 |
| CACCAGGG | -0.137 ± 0.034 |
| AACGTAAG | -0.0553 ± 0.13 |
| ACGTGAAC | 0.0624 ± 0.078 |
| AAGATGTA | 0.237 ± 0.094 |
| CTTTCGGC | -0.149 ± 0.041 |

| Sequence | PBM 8-mer E-score |
| --- | --- |
| ATAAAGAG | 0.181 ± 0.089 |
| GTTGGTAA | 0.0564 ± 0.03 |
| CATGTGAG | 0.216 ± 0.059 |
| CACGTGGA | 0.459 ± 0.037 |
| ATTCGACG | 0.0309 ± 0.1 |
| ATGCAATG | -0.00261 ± 0.02 |
| GTTTTACA | 0.0874 ± 0.0056 |
| CATATTTA | 0.288 ± 0.0037 |
| AATACTAA | 0.158 ± 0.052 |
| GATATAAA | 0.139 ± 0.03 |
| AGGTTTAG | -0.0204 ± 0.08 |
| ATGATAGC | 0.2152 ± 0.0016 |
| CCGATGGA | -0.246 ± 0.043 |
| GTGAATTA | 0.191 ± 0.067 |
| AATGTTGT | 0.28 ± 0.01 |
| AAGGTTAT | -0.0312 ± 0.054 |
| ACAACCAG | 0.062 ± 0.026 |
| CAAATGTA | 0.195 ± 0.11 |
| CAACTGCC | 0.0721 ± 0.014 |
| GTTAGTTA | 0.251 ± 0.048 |
| AACGTGTA | 0.2 ± 0.026 |
| CACGGGAG | 0.00455 ± 0.05 |
| GCACAACA | 0.238 ± 0.016 |
| CACTCGAG | -0.165 ± 0.12 |
| AGCGATTG | -0.152 ± 0.033 |

| Sequence | PBM 8-mer E-score |
| --- | --- |
| GTTCAATA | 0.159 ± 0.039 |
| CTATGGTC | -0.125 ± 0.061 |
| GCGGAGCA | -0.239 ± 0.06 |
| TGTAAACA | 0.237 ± 0.0061 |
| AAACTGGA | 0.098 ± 0.12 |
| GATGCACA | -0.00748 ± 0.045 |
| TAAGATAA | 0.0507 ± 0.17 |
| AATTGCCA | 0.0456 ± 0.0012 |
| AAGCTGAT | 0.313 ± 0.042 |
| TACGGCAA | 0.0936 ± 0.016 |
| CCTCCTAA | 0.0365 ± 0.0066 |
| GATCTTGA | 0.101 ± 0.013 |
| AATCAGCA | 0.0143 ± 0.044 |
| ACTATTAG | -0.0835 ± 0.051 |
| AATGTGGG | 0.142 ± 0.14 |
| TATGTTGA | 0.238 ± 0.044 |
| AACATACT | 0.0528 ± 0.0084 |
| CCGGTCGC | -0.276 ± 0.027 |
| GAAGGGCA | 0.156 ± 0.0064 |
| GGCACGAC | 0.0476 ± 0.078 |
| CTCCGGAG | -0.227 ± 0.079 |
| CTATAACA | 0.157 ± 0.085 |
| ACAGAATG | 0.088 ± 0.021 |
| CATATTTC | 0.133 ± 0.0054 |
| ATATTAAG | 0.163 ± 0.058 |

| Sequence | PBM 8-mer E-score |
| --- | --- |
| CTGCCTTC | -0.136 ± 0.047 |
| CTCCATTC | 0.102 ± 0.029 |
| CATAAAAG | 0.138 ± 0.11 |
| ATGCTCAA | 0.0249 ± 0.035 |
| GGGCGCCC | -0.131 ± 0.0098 |
| CTCATACC | 0.014 ± 0.025 |
| AAACACGA | 0.194 ± 0.04 |
| ATTAAAAG | 0.119 ± 0.073 |
| AAACCCAT | 0.0906 ± 0.057 |
| AAACTCGG | -0.00029 ± 0.062 |
| AACATGCA | 0.206 ± 0.1 |
| CCCGTGCG | -0.166 ± 0.0035 |
| ATGGCATG | 0.0857 ± 0.18 |
| CTACTTAA | 0.09273 ± 0.00059 |
| ATACCCCG | -0.0795 ± 0.096 |
| AAGGATAT | 0.247 ± 0.062 |
| CGCACTCA | -0.0736 ± 0.0069 |
| AATTTATC | 0.205 ± 0.02 |
| AAAAAGCC | 0.166 ± 0.028 |
| CCCGCAGC | -0.278 ± 0.086 |
| ATCTGGTA | -0.00159 ± 0.021 |
| GCGTGGTA | 0.148 ± 0.095 |
| CATTGACC | 0.105 ± 0.047 |
| GGCAGAAA | 0.135 ± 0.072 |
| CCATCATA | 0.0385 ± 0.12 |

| Sequence | PBM 8-mer E-score |
| --- | --- |
| TAAATGAA | 0.114 ± 0.11 |
| AAAAGTAC | 0.184 ± 0.042 |
| AGATTCGG | -0.118 ± 0.032 |
| CCACATGG | 0.255 ± 0.11 |
| CGAGCACC | -0.226 ± 0.0053 |
| TAAGTGTA | 0.159 ± 0.064 |
| AAGTCCCA | 0.0496 ± 0.017 |
| CATAGGTC | -0.0151 ± 0.052 |
| GGATGATA | 0.0453 ± 0.067 |
| GTTGAACA | 0.031 ± 0.035 |
| AAGCACGA | 0.0985 ± 0.076 |
| ATGATTGA | 0.127 ± 0.063 |
| ATACTTTC | 0.127 ± 0.013 |
| ATCAAAAA | 0.284 ± 0.035 |
| AGAACGAG | 0.133 ± 0.061 |
| GAAAAAAA | 0.255 ± 0.013 |
| TAACTTGA | 0.033 ± 0.066 |
| ATGTTGTG | 0.145 ± 0.062 |
| GTATAATA | 0.247 ± 0.093 |
| ATATCTTC | 0.273 ± 0.027 |
| AGCGTTGC | -0.0889 ± 0.092 |
| GATTAATC | -0.0526 ± 0.063 |
| AAAGATAG | 0.0409 ± 0.14 |
| CGTACACG | 0.212 ± 0.059 |
| AGGACCGC | 0.0155 ± 0.085 |

| Sequence | PBM 8-mer E-score |
| --- | --- |
| GGAATATA | 0.0712 ± 0.077 |
| CAGGCAGA | -0.144 ± 0.036 |
| AAATACAG | 0.209 ± 0.07 |
| ATTCGCTA | 0.0997 ± 0.028 |
| GACGCAGA | -0.0585 ± 0.079 |
| AAAAAGAT | 0.24 ± 0.03 |
| TCACGTGA | 0.442 ± 0.044 |
| GCCCGCCC | 0.0169 ± 0.057 |
| CGCAACAA | 0.257 ± 0.049 |
| AATATGGT | 0.095 ± 0.017 |
| CACATACG | 0.0977 ± 0.026 |
| GGCGGGAA | -0.0111 ± 0.026 |
| CCTCCGGC | -0.116 ± 0.096 |
| CCTTTACG | 0.24 ± 0.01 |
| AATGACTC | 0.152 ± 0.015 |
| AACGACCA | 0.0599 ± 0.047 |
| ATAGATGA | 0.0906 ± 0.033 |
| AATGTCTC | 0.00715 ± 0.052 |
| AACCACGC | -0.0767 ± 0.24 |
| AAATTCCA | 0.254 ± 0.0063 |
| AGTATTAG | 0.0793 ± 0.032 |
| AGGCTATG | -0.0609 ± 0.077 |
| ACGTGAGT | 0.2594 ± 0.0012 |
| AAAGGCCG | 0.275 ± 0.088 |
| ATATGATG | 0.193 ± 0.013 |

| Sequence | PBM 8-mer E-score |
| --- | --- |
| ACTATGCT | 0.231 ± 0.07 |
| GACATGGA | -0.0732 ± 0.1 |
| CAATGGTA | 0.0785 ± 0.022 |
| CGCGACCA | -0.136 ± 0.0046 |
| GATGAATA | 0.24 ± 0.097 |
| GACAAATA | 0.0845 ± 0.063 |
| CCGTCGTC | -0.109 ± 0.011 |
| AAATCCGT | -0.0161 ± 0.1 |
| CATGCCAA | 0.158 ± 0.078 |
| AACAAAAT | 0.275 ± 0.03 |
| ATAAAACG | 0.194 ± 0.02 |
| AGTATATA | 0.277 ± 0.12 |
| ACACTCGG | -0.0657 ± 0.025 |
| AACATGTT | 0.22 ± 0.04 |
| ATAACACC | 0.134 ± 0.014 |
| GAACCGAA | 0.0388 ± 0.025 |
| GTCGGACA | -0.2 ± 0.096 |
| AAGATTTG | 0.0326 ± 0.071 |
| ATTACTAC | 0.2513 ± 0.0025 |
